This passage reports potency estimated from few doses results from publication PMC11062922 (Nature Chemical Biology, 2023).

Holding throughout (parameters): species or system human, MV4-11 + K-562 + COLO205 + SK-N-BE2 + OVCAR-8
Assay [1] deals with EGFR. The conditions noted are these: read-out: apparent Kd, compound concentrations: 100 nM and 1000 nM (sheet 'Samples'), n = 1.
For assay [2], the system named is DYNC1LI1. The conditions noted are these: read-out: apparent Kd, n = 1.
Assay [3] concerns GALK1. The conditions noted are these: read-out: apparent Kd; compound concentrations:100 nM and 1000 nM (sheet 'Samples'); n = 1.
Assay [4] has as its system MAP3K1. The conditions noted are these: read-out: apparent Kd; compound concentrations:100 nM and 1000 nM (sheet 'Samples'); n = 1.
For assay [5], the system named is MAP4K5. The conditions noted are these: read-out: apparent Kd; compound concentrations:100 nM and 1000 nM (sheet 'Samples'); n = 1.
Assay [6] concerns NUAK2. To be noted: read-out: apparent Kd; compound concentrations:100 nM and 1000 nM (sheet 'Samples'); n = 1.
Assay [7] has as its system SLK. The conditions noted are these: read-out: apparent Kd; compound concentrations:100 nM and 1000 nM (sheet 'Samples'); n = 1.
The test system of assay [8] is STK10. To be noted: read-out: apparent Kd; compound concentrations:100 nM and 1000 nM (sheet 'Samples'); n = 1.
The test system of assay [9] is GSK3A. The conditions noted are these: read-out: apparent Kd; compound concentrations: 100 nM and 1000 nM (sheet 'Samples'), CATDS: 8.5763522680639803E-2; n = 1.
For assay [10], the system named is GSK3B. To be noted: read-out: apparent Kd; compound concentrations: 100 nM and 1000 nM (sheet 'Samples'), CATDS: 7.6779937662019099E-2; n = 1.
The test system of assay [11] is IRAK4. To be noted: read-out: apparent Kd; compound concentrations: 100 nM and 1000 nM (sheet 'Samples'), CATDS: 6.7100435979899897E-2; n = 1.
In assay [12] the test system is MAP2K1. To be noted: read-out: apparent Kd; compound concentrations: 100 nM and 1000 nM (sheet 'Samples'), CATDS: 6.4942175038997504E-2; n = 1.
The test system of assay [13] is MAP3K2. To be noted: read-out: apparent Kd; compound concentrations: 100 nM and 1000 nM (sheet 'Samples'), CATDS: 7.9900498504471701E-2; n = 1.
The test system of assay [14] is STK3. The conditions noted are these: read-out: apparent Kd; compound concentrations: 100 nM and 1000 nM (sheet 'Samples'), CATDS: 7.3483496844903004E-2; n = 1.
For assay [15], the system named is STK4. To be noted: read-out: apparent Kd; compound concentrations: 100 nM and 1000 nM (sheet 'Samples'), CATDS: 6.4981472702296803E-2; n = 1.
In assay [16] the test system is TAOK1. To be noted: read-out: apparent Kd, compound concentrations: 100 nM and 1000 nM (sheet 'Samples'), n = 1.
For assay [17], the system named is TAOK3. To be noted: read-out: apparent Kd; compound concentrations: 100 nM and 1000 nM (sheet 'Samples'), CATDS: 8.7598902274653806E-2; n = 1.
The subject of assay [18] is TNK2. The conditions noted are these: read-out: apparent Kd; compound concentrations: 100 nM and 1000 nM (sheet 'Samples'), CATDS: 8.6765119114313102E-2; n = 1.
The subject of assay [19] is TUBB6. The conditions noted are these: read-out: apparent Kd; compound concentrations: 100 nM and 1000 nM (sheet 'Samples'), CATDS: 7.2898721054062393E-2; n = 1.
For assay [20], the system named is WEE1. To be noted: read-out: apparent Kd; compound concentrations: 100 nM and 1000 nM (sheet 'Samples'), CATDS: 6.8522632580167595E-2; n = 1.
The test system of assay [21] is T1, DJA1.
T1 construct: gene DNAJA1
To be noted: read-out: apparent Kd, n = 1.

Assay [22] concerns GRAMD1A. To be noted: read-out: apparent Kd; compound concentrations: 100 nM and 1000 nM (sheet 'Samples'), CATDS: 0.16329310208272499; n = 1.
For assay [23], the system named is PDXK. To be noted: read-out: apparent Kd; compound concentrations: 100 nM and 1000 nM (sheet 'Samples'), CATDS: 0.146836673645412; n = 1.
Assay [24] has as its system STK16. The conditions noted are these: read-out: apparent Kd; compound concentrations: 100 nM and 1000 nM (sheet 'Samples'), CATDS: 0.15656127155851701; n = 1.
In assay [25] the test system is TESK1. The conditions noted are these: read-out: apparent Kd; compound concentrations: 100 nM and 1000 nM (sheet 'Samples'), CATDS: 0.150305676910791; n = 1.
Assay [26] has as its system PRKD2. To be noted: read-out: apparent Kd; compound concentrations:100 nM and 1000 nM (sheet 'Samples'); n = 1.
Assay [27] concerns PRKD3. To be noted: read-out: apparent Kd; compound concentrations:100 nM and 1000 nM (sheet 'Samples'); n = 1.
Assay [28] has as its system GAK. To be noted: read-out: apparent Kd, compound concentrations: 100 nM and 1000 nM (sheet 'Samples'), n = 1.
For assay [29], the system named is RIPK2. The conditions noted are these: read-out: apparent Kd, compound concentrations: 100 nM and 1000 nM (sheet 'Samples'), n = 1.
For assay [30], the system named is RET. To be noted: read-out: apparent Kd; compound concentrations: 100 nM and 1000 nM (sheet 'Samples'), CATDS: 0.33989373739411199; n = 1.
The test system of assay [31] is EPHA1. To be noted: read-out: apparent Kd; compound concentrations: 100 nM and 1000 nM (sheet 'Samples'), CATDS: 8.4373240562764601E-2; n = 1.
The subject of assay [32] is EPHB4. The conditions noted are these: read-out: apparent Kd; compound concentrations: 100 nM and 1000 nM (sheet 'Samples'), CATDS: 9.3319537671251104E-2; n = 1.
For assay [33], the system named is MAPKAPK2. To be noted: read-out: apparent Kd; compound concentrations: 100 nM and 1000 nM (sheet 'Samples'), CATDS: 6.9663188807488702E-2; n = 1.
In assay [34] the test system is PIK3CA. The conditions noted are these: read-out: apparent Kd; compound concentrations: 100 nM and 1000 nM (sheet 'Samples'), CATDS: 0.12114887477335; n = 1.
For assay [35], the system named is PIK3CD. The conditions noted are these: read-out: apparent Kd, compound concentrations: 100 nM and 1000 nM (sheet 'Samples'), n = 1.
The subject of assay [36] is PIK3CG. To be noted: read-out: apparent Kd; compound concentrations: 100 nM and 1000 nM (sheet 'Samples'), CATDS: 8.4802846120227496E-2; n = 1.
Assay [37] concerns RIPK3. To be noted: read-out: apparent Kd; compound concentrations: 100 nM and 1000 nM (sheet 'Samples'), CATDS: 8.3491494498952795E-2; n = 1.
Assay [38] deals with MAP3K12. The conditions noted are these: read-out: apparent Kd; compound concentrations: 100 nM and 1000 nM (sheet 'Samples'), CATDS: 0.23080963599757501; n = 1.
Setting [39] is: compound concentrations:100 nM and 1000 nM (sheet 'Samples').

Read-outs that look alike come from different tables or passages of the source.

On to `Cl.c1ccc(Cn2ccc3cc(Nc4ncnc5ccccc45)ccc32)cc1` [GW275568A], for which the potency estimated from few doses in assay [1] (CATDS: 1) is 82.9 nM.

Turning to `C[C@@H](Oc1cc(-n2cnc3cc(-c4ccncc4)ccc32)sc1C(N)=O)c1ccccc1Cl` [GSK479719A], the potency estimated from few doses in [2] (setting [39]) was 1560 nM; in [3], 986 nM; in assay [4], 91.2 nM; in assay [5], 2270 nM; in [6], 1160 nM; in assay [7], 510 nM. For the same compound, the potency estimated from few doses in [8] was 142 nM.

In the case of `COc1ccc2c(c1)C(c1ccccc1Cl)=Nc1c(n[nH]c1C)N2` [RO0281498-000], the potency estimated from few doses in [2] (compound concentrations: 100 nM and 1000 nM (sheet 'Samples'), CATDS: 8.5515201932316404E-2) is 1210 nM; in assay [9] it was 1210 nM; in assay [10] it was 1500 nM; in assay [11] it was 2010 nM; in assay [12], 2180 nM; in [13], 1380 nM. Besides, the potency estimated from few doses in assay [14] is 1640 nM; in assay [15] it was 2180 nM; in [16] (CATDS: 0.10465573180823801), 858 nM; in assay [17], 1160 nM; in assay [18], 1180 nM; in assay [19] it was 1670 nM. The potency estimated from few doses in [20] was 1920 nM.

Take `CS(=O)(=O)CCN(CC#N)Cc1ccc(-c2ccc3ncnc(Nc4ccc(OCc5cccc(F)c5)c(Cl)c4)c3c2)o1` [GW616030X]: the potency estimated from few doses in assay [1] (CATDS: 1) was 244 nM.

For the compound `Cc1c(O)cccc1Nc1ccnc2ccc(C(F)(F)F)cc12.Cl` [GW466413A], the potency estimated from few doses was 686 nM in assay [21] (compound concentrations: 100 nM and 1000 nM (sheet 'Samples'), CATDS: 0.25359634336132503); 1490 nM in assay [22]; 1890 nM in assay [23]; 1630 nM in assay [24]; 1470 nM in assay [16] (CATDS: 0.164417003355011); 1790 nM in assay [25].

Consider `Cc1cccc(-c2nc(Nc3ccc4ncsc4c3)c3ccccc3n2)n1` [GW867588X], for which the potency estimated from few doses in assay [21] (setting [39]) is 134 nM; in [26], 37.5 nM; in assay [27], 74.8 nM.

`C#Cc1cccc(Nc2ncnc3cc(OC)c(OC4CCN(C)CC4)cc23)c1` [BI00007366]: the results for the potency estimated from few doses in assay [1] (CATDS: 0.27319466125259201), in [28] (CATDS: 0.38094365160878402) and in assay [29] (CATDS: 0.36838569788984799) were 1300 nM, 634 nM and 674 nM, respectively.

Consider `COc1cc2ncnc(Nc3ccc(C)c(O)c3)c2cc1OC.Cl` [GW410563A], for which the potency estimated from few doses is 439 nM in assay [1] (CATDS: 0.29565759118255602), 326 nM in assay [30] and 272 nM in assay [29] (CATDS: 0.37374612171419203).

As to `COc1cc2ncnc(Nc3ccc(F)c(Cl)c3)c2cc1O[C@H]1CC[C@H](N)CC1` [BIBW3133BS], the potency estimated from few doses in assay [1] (CATDS: 0.31081219561231099) is 48.6 nM; in [31], 670 nM; in assay [32] it was 508 nM; in [28] (CATDS: 7.6130935509039099E-2) it was 922 nM; in assay [33] it was 1270 nM; in [34], 273 nM. For the same compound, the potency estimated from few doses in [35] (CATDS: 0.31843258690153697) is 46.8 nM; in assay [36] it was 660 nM; in [29] (CATDS: 8.6500761240037902E-2), 624 nM; in [37] it was 691 nM.

In the case of `Cl.Fc1ccccc1COc1ccc(Nc2ncnc3ccc(-c4nnc(C(F)(F)F)o4)cc23)cc1Cl` [GW424170A], the potency estimated from few doses was 448 nM in [1] (CATDS: 0.318491462582081), 1290 nM in assay [38] and 104 nM in assay [35] (CATDS: 0.65461148719951301).
